The source of these data is PubChem BioAssay.

The structures appear in SMILES notation. Activity calls are given as the source filed them.

The nature of experiment [1]: optical density shifts of acrAB sulA E. coli – strain DRC41, OD650, 48 h, E. coli filamentation inducer project, primary screen (AID 1152).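 Also: E. coli MC1000 strain DRC41 lacking acrAB efflux pump and sulA.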 As to conditions: higher = more signal, called active from +8 up or from −8 down.
Experiment [2] can be described thus: probe aLefty1 binding on compound microarray – biochemical, small-molecule microarray, 635/667 nm fluorescence, primary screen (AID 1153).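 Also: score merges spot fluorescence with signal-to-noise ratio from the scanned slide images.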 As to conditions: higher = more signal.
A short description of experiment [3]: plasmodial surface anion channel blockers, osmotic lysis – cell-based, P. falciparum Indochina, OD700, 1 h, primary screen (AID 1154). Conditions: P. falciparum Indochina infected RBC osmotic lysis, higher = more signal, called active from +8 up or from −8 down.
Experiment [4] can be described thus: plasmodial surface anion channel blockers, osmotic lysis – cell-based, P. falciparum Indochina, OD700, 2 h, primary screen (AID 1155).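 Also: lysis reports solute entry through the parasite surface anion channel PSAC.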 Conditions: P. falciparum Indochina infected erythrocytes, higher = more signal, called active from +8 up or from −8 down.
Experiment [5] is described as follows: changes in parasitized red cell lysis, either direction – P. falciparum Indochina, OD700, 3 h, PSAC antagonist project, primary screen (AID 1156). Conditions: P. falciparum-infected erythrocytes, osmotic lysis, higher = more signal, called active from +8 up or from −8 down.
Experiment [6] in a line: plasmodial surface anion channel blockers, osmotic lysis – cell-based, P. falciparum Indochina, OD700, 18 h, primary screen (AID 1157). As to conditions: P. falciparum Indochina infected erythrocytes, osmotic lysis OD700, 18 h; higher = more signal, called active from +8 up or from −8 down.
The nature of experiment [7]: S6 kinase pathway phospho-S6 level changes – cell-based, A549, cytoblot, luminescence, serum-stimulated, primary screen (AID 1158).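 Also: serum-stimulated A549 lung adenocarcinoma cells; signal is phosphorylated S6 detected by cytoblot immunostaining with HRP secondary.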 As to conditions: 5 h, higher = more signal.
Experiment [8] addresses NADPH oxidase 2 (Homo sapiens) (UniProt P04839). Description: compounds shifting NOX2 Amplex Red fluorescence – cell-based, HEK293-NOX2, PMA-stimulated, NOX inhibitor project, primary screen (AID 1159). Also: test concentration not given here. As to conditions: 45 min, higher = more signal, called active from +8 up or from −8 down.
The target of experiment [9] is NADPH oxidase 4 (Homo sapiens) (UniProt Q9NPH5). Briefly: compounds shifting NOX4 Amplex Red fluorescence – cell-based, HEK293-NOX4, tetracycline-induced, NOX inhibitor project, primary screen (AID 1160). As to conditions: HEK293-NOX4, Amplex Red H2O2 fluorescence, 45 min; higher = more signal, called active from +8 up or from −8 down.
NADPH oxidase 4 (Homo sapiens), sequence (Q9NPH5 whole entry, looked up): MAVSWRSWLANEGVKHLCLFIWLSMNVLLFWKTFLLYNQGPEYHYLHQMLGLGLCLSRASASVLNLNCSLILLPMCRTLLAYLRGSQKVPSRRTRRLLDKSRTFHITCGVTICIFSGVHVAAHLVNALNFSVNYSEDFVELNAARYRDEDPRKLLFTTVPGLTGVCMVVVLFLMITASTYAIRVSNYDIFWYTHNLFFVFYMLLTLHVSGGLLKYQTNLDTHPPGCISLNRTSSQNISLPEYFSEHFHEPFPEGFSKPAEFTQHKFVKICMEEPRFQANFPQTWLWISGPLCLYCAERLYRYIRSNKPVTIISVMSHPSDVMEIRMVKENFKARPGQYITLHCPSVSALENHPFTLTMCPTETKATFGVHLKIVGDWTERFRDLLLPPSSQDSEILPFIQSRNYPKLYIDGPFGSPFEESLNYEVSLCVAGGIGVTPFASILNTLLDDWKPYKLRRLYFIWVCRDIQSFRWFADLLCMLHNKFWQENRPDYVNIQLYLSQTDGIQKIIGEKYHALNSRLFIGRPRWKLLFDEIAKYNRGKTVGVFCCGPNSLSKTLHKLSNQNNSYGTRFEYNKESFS
Experiment [10] deals with NADPH oxidase 5 (Homo sapiens) (UniProt Q96PH1). Description: compounds shifting NOX5 Amplex Red fluorescence – cell-based, HEK293-NOX5, NOX inhibitor project, primary screen (AID 1161). Conditions: HEK293-NOX5, ionomycin, 45 min, higher = more signal.
NADPH oxidase 5 (Homo sapiens), sequence (Q96PH1 whole entry, looked up): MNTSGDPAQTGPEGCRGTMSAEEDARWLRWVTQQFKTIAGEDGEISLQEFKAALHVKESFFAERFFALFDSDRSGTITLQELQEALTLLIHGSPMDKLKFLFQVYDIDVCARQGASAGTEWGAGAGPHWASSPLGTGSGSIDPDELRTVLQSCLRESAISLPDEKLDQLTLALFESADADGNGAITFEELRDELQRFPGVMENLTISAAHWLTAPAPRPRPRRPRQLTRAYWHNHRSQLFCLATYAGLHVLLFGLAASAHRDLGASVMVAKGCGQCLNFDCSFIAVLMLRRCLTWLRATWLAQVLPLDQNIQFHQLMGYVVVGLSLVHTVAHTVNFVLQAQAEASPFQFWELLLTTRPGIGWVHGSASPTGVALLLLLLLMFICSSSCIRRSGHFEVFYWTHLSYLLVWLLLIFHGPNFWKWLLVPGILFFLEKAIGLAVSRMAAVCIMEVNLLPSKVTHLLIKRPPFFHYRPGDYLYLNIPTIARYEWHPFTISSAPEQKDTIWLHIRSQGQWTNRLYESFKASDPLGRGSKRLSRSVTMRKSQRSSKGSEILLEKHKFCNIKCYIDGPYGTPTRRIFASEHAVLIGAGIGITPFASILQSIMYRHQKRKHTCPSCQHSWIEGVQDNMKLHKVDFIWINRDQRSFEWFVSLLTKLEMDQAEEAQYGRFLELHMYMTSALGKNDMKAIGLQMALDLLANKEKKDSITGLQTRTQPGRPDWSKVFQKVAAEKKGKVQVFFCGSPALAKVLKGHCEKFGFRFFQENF

NADPH oxidase 2 (Homo sapiens), sequence (P04839 whole entry, looked up): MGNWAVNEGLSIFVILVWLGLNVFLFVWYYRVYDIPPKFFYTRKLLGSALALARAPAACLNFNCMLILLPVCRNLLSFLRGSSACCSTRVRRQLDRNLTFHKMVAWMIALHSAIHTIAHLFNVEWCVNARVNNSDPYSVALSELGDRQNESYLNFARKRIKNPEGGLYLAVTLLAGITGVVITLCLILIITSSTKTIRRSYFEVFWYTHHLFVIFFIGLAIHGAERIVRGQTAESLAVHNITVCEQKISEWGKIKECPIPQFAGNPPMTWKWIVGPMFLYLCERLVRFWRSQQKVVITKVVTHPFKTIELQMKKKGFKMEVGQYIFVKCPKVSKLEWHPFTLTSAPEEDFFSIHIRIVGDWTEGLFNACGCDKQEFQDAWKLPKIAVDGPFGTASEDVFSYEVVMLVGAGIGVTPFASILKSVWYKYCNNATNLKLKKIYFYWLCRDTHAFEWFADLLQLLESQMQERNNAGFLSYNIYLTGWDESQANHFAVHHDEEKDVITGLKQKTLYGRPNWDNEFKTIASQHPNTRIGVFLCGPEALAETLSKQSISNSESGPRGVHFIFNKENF

Regarding `C=CCOC(=O)[C@H]1[C@@H]2C(=O)O[C@@H](c3ccccc3)[C@@H](c3ccccc3)N2[C@@H](c2ccc(OCCOC(=O)[C@@H]3C[C@@H]4C(=O)N[C@@H](CCCCN(C)C)C(=O)N4[C@@H]3c3ccc(O)cc3)cc2)[C@]12C(=O)Nc1ccccc12`, the z-score in [1] was -1.53 (inactive); in experiment [3], 0.0625 (inactive); in experiment [4] it was 0.249 (inactive); in [5], 3.35 (inactive); in experiment [6], 0.251 (inactive); in experiment [7], -0.444. In addition, the results for the z-score in [8], in experiment [9] and in [10] were 2.51 (inactive), 0.874 (inactive) and 0.391, respectively. For the same compound, the composite z-score in experiment [2] is -0.0873.
For the compound `CC(C)Cc1ccc(CN2CC[C@@H](NC(=O)Nc3ccccc3)C2)cc1`, the z-score in [1] is -3.31 (inactive); in experiment [3] it was 1.96 (inactive); in experiment [4], 0.981 (inactive); in experiment [5] it was 1.84 (inactive); in experiment [6], 0.575 (inactive); in [7], -1.03. For the same compound, the z-score was -0.507 (inactive) in [8], -0.351 (inactive) in [9] and -1.88 in experiment [10]. The compound also showed a composite z-score in [2] of -0.191.
With `C=C(/C(=C/C[C@H](OC(C)=O)c1cccc(OCCO)c1)c1cnc2ccccc2c1)C(C)C`, the z-score was -0.0902 (inactive) in [1]; 18.7 (active) in [3]; 3.44 (inactive) in experiment [4]; 1.67 (inactive) in experiment [5]; 1.12 (inactive) in experiment [6]; -0.343 in experiment [7]. Moreover, the z-score is 0.175 (inactive) in experiment [8], -0.456 (inactive) in [9] and -0.923 in experiment [10]. In addition, the composite z-score in experiment [2] was -0.0141.
On to `CC(C)(C)OC(=O)CC[C@]1(C(=O)NCc2ccccc2)N=C(c2ccc(OCCCO)cc2)O[C@H]1c1ccccc1CN=[N+]=[N-]`, for which the z-score was 0.829 (inactive) in [1]; 25.3 (active) in [3]; 12.3 (active) in experiment [4]; 3.22 (inactive) in experiment [5]; 1.65 (inactive) in experiment [6]; 0.224 in experiment [7]. The values for the z-score in experiment [8], in experiment [9] and in experiment [10] were -0.174 (inactive), -0.533 (inactive) and -1.47, respectively. In [2], this compound displayed a composite z-score of 0.146.
For `O=C1O[C@@H](c2ccccc2)[C@@H](c2ccccc2)N2[C@@H](c3ccccc3OCCO)[C@]3(C(=O)Nc4ccc(C#CCCO)cc43)[C@@H](C(=O)N3CCCCCCC3)[C@H]12`, the z-score was -0.723 (inactive) in [1]; 1.01 (inactive) in [3]; 0.83 (inactive) in experiment [4]; 0.352 (inactive) in [5]; 0.49 (inactive) in experiment [6]; -0.544 in [7]. Moreover, the z-score in experiment [8] is 1.02 (inactive); in experiment [9], 0.486 (inactive); in experiment [10], 1.69. For the same compound, in experiment [2], the composite z-score is 3.18.
Take `C=CC[C@]1(C(=O)O)COC(c2ccc(OCCCO)cc2)=N1`: the z-score in experiment [1] was -0.27 (inactive); in experiment [3] it was 2.23 (inactive); in experiment [4], -0.0432 (inactive); in [5], 0.472 (inactive); in experiment [6], 0.2 (inactive); in experiment [7] it was -0.331. Further, the results for the z-score in [8], in experiment [9] and in experiment [10] were 0.388 (inactive), -0.287 (inactive) and 1.09, respectively. The composite z-score in experiment [2] stood at 0.0437.
With `O=C1OCC=C[C@H]2OC34C=CCN(Cc5ccccc5)C(=O)[C@H]3N(CCCCCCO)C(=O)[C@@H]4[C@@H]12` (stereo not given in full), the z-score is 2.56 (inactive) in experiment [1]; 0.987 (inactive) in experiment [3]; -0.567 (inactive) in [4]; -0.368 (inactive) in experiment [5]; -0.924 (inactive) in [6]; 1.02 in [7]. Further, the z-score in [8] was 1.22 (inactive); in experiment [9], -0.272 (inactive); in [10] it was 1.87. Also, the composite z-score in experiment [2] is -0.152.
As for `COC(=O)[C@@]1(Cc2ccc(OC)cc2)[C@H]2c3cc(C(=O)N(C)C)n(Cc4ccc(Cl)c(C(F)(F)F)c4)c3C[C@H]2CN1C(=O)c1ccccc1`, the z-score was -1.4 (inactive) in experiment [1]; 7.57 (inactive) in experiment [3]; 1.42 (inactive) in [4]; 1.01 (inactive) in [5]; 1.21 (inactive) in experiment [6]; -0.264 in experiment [7]. Moreover, the z-score in [8] was 1.19 (inactive); in experiment [9], -0.227 (inactive); in [10], 1.57. For the same compound, in experiment [2], the composite z-score amounted to 0.357.
Turning to `CN(C)CCCNC(=O)[C@@H]1c2ccccc2C(=O)N(Cc2ccccc2Cl)[C@H]1c1ccc(CO)cc1`, the z-score was 0.681 (inactive) in [1]; 3.77 (inactive) in [3]; 0.603 (inactive) in experiment [4]; 1.68 (inactive) in [5]; 0.599 (inactive) in experiment [6]; 0.517 in [7]. Moreover, the z-score was 0.277 (inactive) in experiment [8], 0.691 (inactive) in experiment [9] and -0.0877 in [10]. The same compound returned a composite z-score in [2] of 0.022.
For `C=CCC(OC(C)=O)[C@@H]1[C@@H](N(Cc2ccc(-c3ccccc3)cc2)C(=O)Cc2ccc(F)cc2)c2cc(OCCCO)ccc2N1C(=O)Cc1ccc(OC)cc1` (stereo not given in full), the z-score in experiment [1] is 0.246 (inactive); in experiment [3], 3.94 (inactive); in experiment [4], 0.477 (inactive); in [5], -0.407 (inactive); in experiment [6], 0.259 (inactive); in [7], -0.152. Besides, the z-score in [8] is 0.0982 (inactive); in [9], 0.675 (inactive); in experiment [10] it was 1.67. The compound further returned a composite z-score in experiment [2] of 0.106.
Consider `NC(=O)NCC#Cc1ccc2c(c1)[C@]1(C(=O)N2)[C@H](C(=O)NC[C@H](O)c2ccccc2)[C@H]2C(=O)O[C@H](c3ccccc3)[C@H](c3ccccc3)N2[C@@H]1c1ccc(OCCO)cc1`, for which the z-score in experiment [1] was 0.851 (inactive); in experiment [3], 4.47 (inactive); in [4], 1.72 (inactive); in experiment [5], 1.55 (inactive); in experiment [6], 0.49 (inactive); in experiment [7], 0.0785. The z-score was 1.59 (inactive) in experiment [8], 0.849 (inactive) in experiment [9] and 0.737 in experiment [10]. Besides, the composite z-score in experiment [2] was 0.157.
For the compound `O=C1OCC=C[C@H]2OC34C=CCN(c5ccc(Cl)cc5)C(=O)[C@H]3N(CCO)C(=O)[C@@H]4[C@@H]12` (stereo not given in full), the z-score is -0.367 (inactive) in experiment [1]; 0.506 (inactive) in experiment [3]; 0.0971 (inactive) in experiment [4]; 0.111 (inactive) in [5]; 0.403 (inactive) in experiment [6]; -0.677 in [7]. In addition, the z-score is 1.12 (inactive) in experiment [8], 0.908 (inactive) in experiment [9] and 1.31 in [10]. This compound yielded a composite z-score in [2] of -0.147.
`O=C1NC(=O)C2C1C=CC(C(O)c1c(F)cccc1Cl)N2Nc1ccc(Cl)cc1Cl` (stereo not given): the z-score is -3.86 (inactive) in [1]; 3.9 (inactive) in experiment [3]; 0.914 (inactive) in experiment [4]; -0.87 (inactive) in experiment [5]; 1.17 (inactive) in experiment [6]; -1.27 in experiment [7]. For the same compound, the z-score in experiment [8] is 0.295 (inactive); in experiment [9], -5.4 (inactive); in experiment [10], -2.57. The compound also gave a composite z-score in experiment [2] of 0.501.
